# Results reported in PubChem BioAssay (NCI).
# Compounds without any hit were thinned out: in the full panel of roughly 83,000, 20% have a hit.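 Each cell line was grown in a 96-well plate and treated with one concentration of compound for 48 hours. Values below 10 were considered active.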 A number with no mark means an inactive call. The source made the active and inactive calls.
# Tested on: HCC-2998 colon
# Assay: NCI-60 one-dose screen, 48 h (100 = growth as untreated, 0 = no growth, -100 = all killed)
# Settings: 10 µM unless noted
# Method: Growth inhibition of the HCC-2998 human tumor cell line is measured as a screen for anti-cancer activity. Cells are grown in 96 well plates and exposed to the test compound for 48 hours. Compounds are tested at a single concentration, which is 10^-5 M for most compounds. The reported endpoint is percent growth (GI% or GIPRCNT), where numbers from 0 - 100% represent growth inhibition, and numbers from -100% - 0 represent cell death. For example, a value of 40 represents 60% growth inhibition. A value of 0 means no net growth occurred over the course of the experiment. A value of -40 indicates 40% of cells at the beginning of the experiment died by the end of the experiment. A value of -100 means all cells are dead at the end of the experiment.
# NCI-60 Human Tumor Cell Lines Screen was performed using the standard one-dose NCI protocol, which is described in more detail at https://dtp.cancer.gov/discovery_development/nci-60/default.htm.
# Compounds with GIPRCNT values below 10 were considered active. Activity score was based on GIPRCNT using the following formula: […]
# Score is 0 for GIPRCNT values of 100 or above, 50 for GIPRCNT values of 0, and 100 for GIPRCNT values of -100.
row,Compound,growth
1,CCOc1c(Br)cc(C2C(C(=O)OC)=CN(C)C=C2C(=O)OC)cc1OC,-77.5% (active)
2,CSc1nc2c(c(=O)n1C)N=C1c3ccccc3C(=O)C1C(c1ccccc1)N2 (stereo not given),64.8%
3,CC(C)C[C@H](C(=O)N[C@H](C(N)=O)C(C)C)N1CC=CCN(OCc2ccccc2)S1(=O)=O,108% [2.5 µM]
4,CC[C@@H](C)[C@H](NC(=O)Cn1cc(CNC(=O)[C@@H](NC(=O)OCc2ccccc2)C(C)C)nn1)C(=O)O,101%
5,COC(=O)C1(C)CCC[C@]2(C)[C@H]3C[C@H]4C(C(C)C)=C[C@]3(CC[C@@H]12)[C@H]1[C@@H]4[C@@H](OCC#CCN2CCOCC2)CC[C@@H]1OCC#CCN1CCOCC1 (stereo not given in full),97.4%
6,COc1ccc(/C=c2\sc3n(c2=O)NC2C(N=3)N(C)C(=O)N2C)cc1 (stereo not given),108%
7,COc1ccc(CN2CCCC(C(=O)c3ccc(C(F)(F)F)cc3)C2)c(O)c1 (stereo not given),31.8%
8,COC(=O)/C(CCC=C(C)C)=C1\[C@@H](OC(C)=O)C[C@@]2(C)[C@H]1C[C@@H](O)[C@H]1[C@@]3(C)CC[C@H](NC(=O)c4cnccn4)[C@@H](C)[C@@H]3CC[C@@]12C,104%
9,O=C1/C=C/[C@@H](O)[C@@H]2C[C@@H](O)C[C@H]2/C=C/CCCCO1,6.82% (active)
10,COc1cc(CNC(=O)c2ccsc2Nc2ccnc(C(F)(F)F)c2)ccc1O,109%
11,COc1ccccc1C(=O)/C=C/c1ccccc1,103%
12,O=c1cc(NC2CCN(CCCc3ccccc3)CC2)c2cc(Cl)ccc2o1,-6.89% (active)
13,COC(=O)C1=Nc2ccc(F)cc2/C1=C/c1sc(=S)[nH]c1O,25%
14,Brc1ccc(Nc2nc3ccccc3nc2Nc2ccc(Br)cc2)cc1,-56.5% (active)
15,COc1ccccc1N1C(=N)S/C(=C\c2ccc(OCc3ccccc3F)cc2)C1=O,109%
16,COc1ccc(-c2nc(-c3ccccc3)c(-c3ccccc3)[nH]2)cc1OC1CCCCC1,90.8%
17,CCCCCCCCCCCCCCn1cc(C2=C(c3coc4ccc(OC)cc34)C(=O)NC2=O)c2ccccc21,104%
18,O=c1c(-c2nc3ccccc3[nH]2)cc2ccccc2n1Cc1cn(Cc2ccc(N3CCOCC3)cc2)nn1,93.2%
19,Nc1cccc(Nc2cc(S(=O)(=O)O)c(N)c3c2C(=O)c2ccccc2C3=O)c1,120%
20,CCOc1ccccc1CN1CCc2nc3cc(C(C)(C)C)[nH]n3c(=O)c2C1,98.7%

row,Compound,growth
1,Nc1no[n+]([O-])c1-c1nnc2c(n1)-c1ccccc1C2=O,68.1%
2,O=C(O)c1cn(C2CC2)c2cc(N3CCN(C(=O)C[n+]4ccccc4)CC3)c(F)cc2c1=O,106%
3,O=C(/C=C/c1ccccc1)c1ccc(Nc2nc(NCCO)nc(Nc3ccc(Cl)cc3)n2)cc1,62.5%
4,Cc1ccc2cccc(Oc3ccc(Nc4ncnc5onc(-c6ccccc6)c45)cc3)c2n1,100%
5,CCOC(=O)c1ccc(N=Cc2sc(=O)[nH]c2O)cc1,101%
6,COc1ccc(/C=C/C(=O)c2ccc3cc(OC)c(OC)cc3c2)cc1OC,48.6%
7,O=c1oc2ccc(F)cc2c(=O)n1-c1ccc(I)cc1F,14.6%
8,COc1cc(C(=O)NN=C2c3ccccc3-c3ccccc32)cc(OC)c1OC,77.9%
9,CCN1C(=O)N(c2ccccc2)C2Nn3c(s/c(=C4\C(=O)N(C(C)C)c5ccccc54)c3=O)=NC21 (stereo not given),112%
10,COc1cc(/C=C/C(=O)c2ccc(Cl)cc2)cc(CN2CCCCC2)c1O,95.5%
11,Clc1ccc(Nc2scc3[n+]2CCC3)cc1,104%
12,O=c1c2cccc(F)c2sc2c(N3CCNCC3)nc3ccccc3c12,-6.49% (active)
13,O=C(Nc1ccc(Cl)cc1F)c1cc(Br)ccc1O,16.7%
14,COc1ccc(/C=C/C(=O)c2c(C)nc3ccccc3c2/C=C/c2ccccc2)c(OC)c1,92.1%
15,NC1(N2SC(S)=C3CCCC=C32)CCCCC1,101%
16,CC(=O)c1ccc(Nc2nc(NCCO)nc(Nc3ccc(Cl)cc3)n2)cc1,105%
17,CC[C@]1(O)C[C@@H]2CN(CCc3c([nH]c4ccccc34)[C@@](C(=O)OC)(c3cc4c(cc3OC)N(C)[C@H]3[C@@](O)(C(=O)OC)[C@H](OC(C)=O)[C@]5(CC)C=CCN6CC[C@]43[C@@H]65)C2)C1,0.153% (active)
18,O=C(/C=C/c1ccccn1)c1ccc(OCc2nnc(-c3ccc(Cl)cc3)o2)cc1,28%
19,COc1ccc(Nc2cc(C)nc(NCc3ccccc3)n2)cc1,21.2%
20,O=C(CN1C=NC2C(N3CCOCC3)=NC=NC21)c1ccc(Br)cc1 (stereo not given),111%
